Test results: the supplement of paper PMC12067093, “Discovery and optimisation of a covalent ligand for TRIM25 and its application to targeted protein ubiquitination” (Chemical Science, 2025)
Of roughly 21,000 targets only a part is listed; those with the largest changes were picked by preference.

Compound: Cc1cc(ccc1-c1ccccc1)C(=O)N1CCCN(CC1)C(=O)CCl [compound 10]
Assay: probe-labelled cysteine peptide fold change vs DMSO (competition) (log2 fold change); higher = less target engagement (more negative = stronger competition)
Conditions: 10 µM; THP-1; incubation time: 4 h
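Further: competitive profiling in live THP-1 cells: cysteine peptides tagged with an iodoacetamide desthiobiotin (IA-DTB) probe, intensity after compound treatment relative to DMSO-treated cells.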

Target	probe-labelled cysteine peptide fold change
GSK3B_P49841_335_LTPLEACAHSFFDELRDPNVK (UniProt P49841)	0.133
GRN_P28799_178_CITPTGTHPLAK (UniProt P28799)	-0.279
FKBP8_Q14318_274_CLNNLAASQLK (UniProt Q14318)	0.0653
GLA_P06280_56_FMCNLDCQEEPDSCISEK (UniProt P06280)	0.07
GFM2_Q969S9_248_LLWNCNSNDGK (UniProt Q969S9)	-0.353
GPD1L_Q8N335_216_NIVAVGAGFCDGLR (UniProt Q8N335)	-0.0284
HCK_P08631_241_LSVPCMSSK (UniProt P08631)	-0.0986
GPX1_P07203_78_GLVVLGFPCNQFGHQENAKNEEILNSLK (UniProt P07203)	-0.208
GOLGA3_Q08378_769_LGELQGEAASREDTICLLQNEK (UniProt Q08378)	-0.084
FTSJ3_Q8IY81_293_VCCQDIR (UniProt Q8IY81)	0.217
FGR_P09769_415_LIKDDEYNPCQGSK (UniProt P09769)	-0.148
FKBP3_Q00688_133_KGDVVHCWYTGTLQDGTVFDTNIQTSAK (UniProt Q00688)	0.106
GSPT1_P15170_464_TAGTICLETFK (UniProt P15170)	0.00954
HDHD3_Q9BSH5_109_DFSHPCTWQVLDGAEDTLR (UniProt Q9BSH5)	-0.47
FSCN1_Q16658_226_VAFRDCEGR (UniProt Q16658)	-0.244
GPAA1_O43292_266_GGLLCTLQGK (UniProt O43292)	-0.168
GRHPR_Q9UBQ7_288_NCVILPHIGSATHR (UniProt Q9UBQ7)	0.293
HERC2_O95714_1201_ERDDHEELAWPGIMESFFTGQNCR (UniProt O95714)	-0.0998
GATD1_Q8NB37_94_YHALLIPSCPGALTDLASSGSLAR (UniProt Q8NB37)	0.0159
GSDMD_P57764_38_RVVQELDHGGEFIPVTSLQSSTGFQPYCLVVR (UniProt P57764)	0.275
HEATR5A_Q86XA9_1635_QIICAAQEHVK (UniProt Q86XA9)	0.0658
FLCN_Q8NFG4_215_VFEAEQFGCPQR (UniProt Q8NFG4)	-0.0204
GATD3B_A0A0B4J2D5_177_EFHQAGKPIGLCCIAPVLAAK<|>GATD3A_P0DPI2_177_EFHQAGKPIGLCCIAPVLAAK (UniProt P0DPI2)	-0.563
HINT3_Q9NQE9_66+73_QDPGTELLHCENEDLICFK (UniProt Q9NQE9)	-0.386
GNB1_P62873_148+149_ELAGHTGYLSCCR (UniProt P62873)	-0.185
HGS_O14964_212_VCEPCYEQLNR (UniProt O14964)	0.0236
GTF3A_Q92664_191_AHEGYVCQK (UniProt Q92664)	0.112

Same assay, conditions: 50 µM; THP-1; incubation time: 4 h

Target	probe-labelled cysteine peptide fold change
GSK3B_P49841_335_LTPLEACAHSFFDELRDPNVK (UniProt P49841)	0.0393
GRN_P28799_178_CITPTGTHPLAK (UniProt P28799)	-0.341
FKBP8_Q14318_274_CLNNLAASQLK (UniProt Q14318)	-0.0462
GLA_P06280_56_FMCNLDCQEEPDSCISEK (UniProt P06280)	-0.0872
GFM2_Q969S9_248_LLWNCNSNDGK (UniProt Q969S9)	-0.937
GPD1L_Q8N335_216_NIVAVGAGFCDGLR (UniProt Q8N335)	0.115
HCK_P08631_241_LSVPCMSSK (UniProt P08631)	0.102
GPX1_P07203_78_GLVVLGFPCNQFGHQENAKNEEILNSLK (UniProt P07203)	-1.3
GOLGA3_Q08378_769_LGELQGEAASREDTICLLQNEK (UniProt Q08378)	-0.193
FTSJ3_Q8IY81_293_VCCQDIR (UniProt Q8IY81)	-0.481
FGR_P09769_415_LIKDDEYNPCQGSK (UniProt P09769)	-0.205
FKBP3_Q00688_133_KGDVVHCWYTGTLQDGTVFDTNIQTSAK (UniProt Q00688)	-0.0529
GSPT1_P15170_464_TAGTICLETFK (UniProt P15170)	0.0941
HDHD3_Q9BSH5_109_DFSHPCTWQVLDGAEDTLR (UniProt Q9BSH5)	-1.92
FSCN1_Q16658_226_VAFRDCEGR (UniProt Q16658)	-0.563
GPAA1_O43292_266_GGLLCTLQGK (UniProt O43292)	-0.0244
GRHPR_Q9UBQ7_288_NCVILPHIGSATHR (UniProt Q9UBQ7)	0.0427
HERC2_O95714_1201_ERDDHEELAWPGIMESFFTGQNCR (UniProt O95714)	-0.244
GATD1_Q8NB37_94_YHALLIPSCPGALTDLASSGSLAR (UniProt Q8NB37)	-0.00276
GSDMD_P57764_38_RVVQELDHGGEFIPVTSLQSSTGFQPYCLVVR (UniProt P57764)	-0.375
HEATR5A_Q86XA9_1635_QIICAAQEHVK (UniProt Q86XA9)	0.171
FLCN_Q8NFG4_215_VFEAEQFGCPQR (UniProt Q8NFG4)	-0.54
GATD3B_A0A0B4J2D5_177_EFHQAGKPIGLCCIAPVLAAK<|>GATD3A_P0DPI2_177_EFHQAGKPIGLCCIAPVLAAK (UniProt P0DPI2)	-1.98
HINT3_Q9NQE9_66+73_QDPGTELLHCENEDLICFK (UniProt Q9NQE9)	-0.532
GNB1_P62873_148+149_ELAGHTGYLSCCR (UniProt P62873)	-0.407
HGS_O14964_212_VCEPCYEQLNR (UniProt O14964)	-0.13
GTF3A_Q92664_191_AHEGYVCQK (UniProt Q92664)	-0.151
